Arbovirus anti – antivirals against arbovirus infection, primary screen, cell-based, full library, 10K replicate subset | arbovirus infection cell-based antiviral screen | inhibition, % at 10 µM | hit rate 0.37% among 200,000; in the data active means inhibition above about 30%
PERK inhibitor – block of dimerizer-induced PERK translation repression, primary screen, PERK inhibitor project, CHO PERK-DD cells, SEAP luminescence, HTS; hit rate 0.17% among 220,000; inhibition, % at 5.6 µM; CHO PERK-DD fusion, SEAP luminescence translation reporter; Eukaryotic translation initiation factor 2-alpha kinase 3 (Homo sapiens), Q9NZJ5; AID 1416, 2008;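 active means inhibition above the mean inhibition of all tested compounds plus 3 SD, set separately per screening campaign, cut at about 2.9% in these data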;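 further: PERK kinase domain activated by AP20187 dimerizer at 100 nM; 0% = DMSO with dimerizer and 100% = rapamycin at 8.4 µM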
ROMK primary – ROMK potassium channel modulators, primary screen, cell-based, thallium flux, MLSMR library. ATP-sensitive inward rectifier potassium channel 1 (Homo sapiens), P48048. Tet-inducible ROMK, thallium flux fluorescence; actives lie on both sides. B-score at 10 µM. hit rate 2% among 130,000;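 active means signal ratio slope over the read window, or its plate-corrected B-score, at least 3 SD from the plate mean, either direction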;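 further: B-score of the F/F0 ratio slope over 7 to 12 s after thallium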
Target sequence (P48048 whole entry, looked up): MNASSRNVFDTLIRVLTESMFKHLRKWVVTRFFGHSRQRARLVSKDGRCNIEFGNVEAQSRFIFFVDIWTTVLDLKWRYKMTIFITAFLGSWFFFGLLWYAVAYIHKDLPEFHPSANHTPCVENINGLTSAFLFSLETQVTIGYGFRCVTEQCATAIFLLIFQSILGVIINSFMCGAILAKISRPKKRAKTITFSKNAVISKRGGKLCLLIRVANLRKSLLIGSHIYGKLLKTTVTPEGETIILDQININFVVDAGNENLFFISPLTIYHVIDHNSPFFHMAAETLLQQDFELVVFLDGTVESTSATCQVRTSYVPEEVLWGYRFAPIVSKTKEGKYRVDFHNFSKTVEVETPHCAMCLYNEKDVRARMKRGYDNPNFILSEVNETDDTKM
WT yeast gro inh – growth inhibition of WT strain, primary screen, mitochondrial fusion inhibitor project, WT and mutant strains, chemical genetic; mitochondrial fusion phenotypic screen; inhibition, % at 10 µM; hit rate 2.1% among 190,000; AID 1362, 2008; in the data active means inhibition above about 58%; tested in S. cerevisiae
ROMK retest – ROMK channel modulator hit retest, confirmation, cell-based, thallium flux, duplicate, resupplied hits | shares compounds with ROMK primary | fluorescence ratio; stronger effect = lower value | normalized thallium flux (F/F0 slope) at 10 µM | hit rate 54% among 3,000 | AID 1917, 2009;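 active means Flux at 10 µM at least 3 SD below or above vehicle control mean in one or both replicates; inconclusive means no clear call, values can overlap the other calls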
* = called active by the depositor; ? = inconclusive; . = no result given. The list is not random: actives were taken first. Their share in the collection is about 3.3%.

SMILES	Arbovirus anti	PERK inhibitor	ROMK primary	WT yeast gro inh	ROMK retest
COc1ccc(OC)c(C2CC(c3c(-c4ccccc4)c4cc(Cl)ccc4[nH]c3=O)=NN2S(C)(=O)=O)c1 (stereo not drawn)	-1	-1	.	6	?
O=C(Nc1nc(-c2cccs2)c(C(=O)C(F)(F)F)s1)c1ccccc1	-14	0	-6.5*	60*	0.054*
O=C(CO/N=C\c1ccccc1)Nc1ccccc1C(=O)N1CCOCC1	6	0	0.15	-16	.
COCCNC(=O)/C(C#N)=C/c1ccc(SC)cc1	20	1	-3.9*	2	0.049*
CCn1ncc([C@@H]2C[C@H]3CN(Cc4cccc(Cl)c4)C(=O)[C@]34CCCN24)c1C	-3	0	-0.36	20	.
CC(C)(C)C(=O)Nc1cc(S(=O)(=O)N2CCCCC2)ccc1N1CCCCC1	-14	0	-1.4	21	.
COc1ccc(/C=N/NC(=O)c2[nH]nc3c2CCc2ccccc2-3)cc1OC	-12	0	2.3	5	.
O=C(Nc1ccc(Cl)c(C(F)(F)F)c1)NC1CC2CCCC(C1)N2Cc1ccccc1 (stereo not drawn)	-33	0	.	54	.
Cc1cc(C)n(-c2nc3ccccc3c3nc(C)nn23)n1	10	1	.	9	.
O=C(Nc1ccc2[nH]ccc2c1)c1cccs1	.	0	.	.	.
Cn1c(=O)c2c(nc(Oc3ccc4c(c3)OCO4)n2Cc2ccc(Cl)cc2)n(C)c1=O	-27	0	0.7	15	.
O=C1c2ccc(Oc3ccc4c(c3)C(=O)N(CCCO)C4=O)cc2C(=O)N1CCCO	-4	1	.	9	.
O=C1Nc2ccccc2OCc2c1cccc2[N+](=O)[O-]	-2	2	3.5*	-6	0.1*
Cc1ccc(-c2nc(CSCC(=O)NCc3cccnc3)c(C)o2)cc1	8	-1	0.17	10	.
N#C/C(=C\c1ccncc1)c1nc2ccccc2[nH]1	-3	0	-5.2*	-7	0.051*
Cc1cc(-c2nc3ncccc3o2)ccc1NC(=S)NC(=O)C(C)C	-5	0	0.67	2	.
Cn1c(=O)c2c(nc(N3CCNCC3)n2Cc2ccccc2Cl)n(C)c1=O	-2	0	1.6*	-9	0.08
O=C(Nc1ccccc1)c1ccccc1OCC(O)CN1C(=O)c2ccccc2S1(=O)=O (stereo not drawn)	7	0	.	-8	0.061*
C=CCn1c2ccccc2c2nnc(SCCCn3c(=O)[nH]c4ccccc43)nc21	-23	-1	.	-4	0.065*
COc1ccc(C(=O)/C=C/c2ccc(O)cc2)cc1	-3	1	.	4	.
Cc1ccc(C2CC(=O)NC(SCc3ccccc3)=C2C#N)cc1 (stereo not drawn)	-1	0	.	9	0.066*
O=[N+]([O-])c1ccc(-c2ccc(/C=N/Nc3nc(NCc4ccccc4)nc(N4CCOCC4)n3)o2)cc1	-32	0	-3.9*	6	0.063*
O=C(CNC(=O)Cc1ccc(Cl)cc1)NCc1ccco1	-3	0	-0.11	16	.
Cc1cc(N2CCCC2)ccc1/C=C1\NC(=S)N(C)C1=O	4	1	-3.2*	35	0.025*
COCCCNC(=O)CC1C(=O)N(Cc2ccccc2)C(C)c2nc3ccccc3n21 (stereo not drawn)	6	0	-4.4*	-1	0.089
SMILES	Arbovirus anti	PERK inhibitor	ROMK primary	WT yeast gro inh	ROMK retest
O=C(CCCn1cnc([N+](=O)[O-])n1)Nc1cccc2ccccc12	12	1	0.022	-5	0.073
O=c1c2c([nH]c3ccccc13)CCCC2	1	0	.	-7	.
CC(=O)C1=C(c2ccc(Br)cc2)C(=O)c2ccccc2C1=O	-41	0	-4.7*	93*	0.052*
CN1CC=C2C(C#N)=C(N)C(C#N)(C#N)C(c3ccsc3)C2C1 (stereo not drawn)	-1	0	.	19	.
OC(CSc1ccccc1Cl)CN1CCN(c2ccccc2F)CC1 (stereo not drawn)	8	0	.	46	.
CN(C)c1nc(Oc2ccc(C(=O)OCC(=O)Nc3ccccc3)cc2)nc(N(C)C)n1	9	0	.	-4	0.08
C=CCn1cnc2c(nnn2-c2ccc(C)c(C)c2)c1=O	-2	1	-0.24	4	.
COc1ccc(NC(=O)Nc2cc(C)ccc2OC(F)F)c(OC)c1	4	0	.	8	.
Cc1ccc(OCCn2c(CCCO)nc3ccccc32)cc1	2	-2	-1	-25	.
Cc1c(OCc2ccc(C(=O)O)o2)ccc2c3c(c(=O)oc12)CCC3	17	0	.	3	.
CC(C)CCNC(=O)CN(Cc1ccc2c(c1)OCO2)C(=O)Cn1nnc(-c2cccs2)n1	-6	0	-3.1*	-8	0.068*
COCC(=O)O[C@]1(CCN(C)CCCc2nc3ccccc3[nH]2)CCc2cc(F)ccc2[C@@H]1C(C)C	.	.	.	.	0.061*
CN(C)CCNC(=O)/C(=C/c1ccc(-c2ccc(Cl)cc2)o1)NC(=O)c1ccccc1	-45	-1	-4.4*	18	0.06*
O=C1ON=C(c2ccccc2)/C1=C\c1ccco1	.	2	.	.	.
Cc1cc(/C=N/n2cnnc2)c(C)n1-c1ccc(Cl)cc1Cl	-13	0	3.2*	44	?
O=C(O)c1cccc(N/N=C/c2ccc(F)c(F)c2)c1	2	0	1.6	-5	.
COC(=O)Cn1c(=NC(=O)c2ccc([N+](=O)[O-])s2)sc2cc(Br)ccc21	-8	1	-0.31	77	.
S=C1NC(c2ccccc2)=CC(c2ccccc2)N1 (stereo not drawn)	0	1	-0.81	-4	.
O=S(=O)(NCC1CCCO1)c1ccc(S(=O)(=O)N(Cc2ccc(F)cc2)C2CCCCC2)cc1 (stereo not drawn)	.	1	0.1	.	.
COc1ccccc1CNC(=O)C/C(C)=N/NC(=O)Cc1ccc(OC)c(OC)c1	-4	0	1.2	-4	.
C[C@@H]1C=C(C(=O)N2CCN(Cc3ccccc3)CC2)O[C@H](OCc2ccc(CO)cc2)C1	0	0	.	-4	.
O=C(Nc1cccc(Cl)c1)Nc1cc(S(=O)(=O)N2CCCCC2)ccc1Cl	-17	0	.	49	.
CCOc1ccc(C2C(C(=O)Nc3cc(C)on3)c3ccccc3C(=O)N2CCN2CCOCC2)cc1 (stereo not drawn)	-7	0	-4.1*	-4	0.08
C/C(=N\NC(=O)c1ccccc1F)c1ccc2c(c1)Nc1ccccc1S2	-10	1	.	10	0.07
O=C(COc1ccccc1Cl)NC(=S)N1CCc2ccccc21	4	1	-0.5	11	.
COc1cc(C(=O)N2CCC(n3cnc4cc(F)ccc43)CC2)cc(OC)c1OC	3	-1	.	15	.
O=C(N/N=C/c1ccc(O)cc1)Nc1cccc2nsnc12	11	0	0.76	10	.
CCN(CC(=O)Nc1cc(OC)ccc1OC)Cc1nc2ccccc2c(=O)[nH]1	-4	1	2.8*	0	0.07
Cc1ccc(C(=O)OCC(=O)Nc2ccccc2)cc1NC(=O)c1ccco1	2	2	-5.4*	1	0.091
O=C1CSC(c2ccccc2Cl)N1 (stereo not drawn)	3	0	3.5*	-6	0.089

Assay outcomes deposited in PubChem BioAssay by several laboratories.
